Results on eight compounds are retold here after PubChem BioAssay.

Activity calls are given as the source filed them. Unless noted, the rule behind the calls is not given here.

The test system of test [1] is Wnt5a (protein binding on small-molecule microarray). Briefly: small molecules binding Wnt5a protein – biophysical, small-molecule microarray, 635/667 nm fluorescence, primary screen (AID 1142).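 Note: fluorescence read at 667 nm with signal to noise per printed feature.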 The note with it: 635 nm fluorescence, higher = more signal.
A short description of test [2]: ATP-based viability of Huh7 replicon cells – cell-based, CellTiter-Glo luminescence, basal, 48 h, cytotoxicity control for HCV replication inhibitor project, primary screen (AID 1143).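 Note: Huh7 hepatoma cells carrying a hepatitis C replication reporter with no stimulus; test concentration not given here.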 The note with it: higher = more signal, called active from +8 up or from −8 down.
The nature of test [3]: Pseudomonas biofilm growth suppression – PAO1 strain, BacTiter-Glo luminescence, LB-PBS, primary screen (AID 1144). As to conditions: P. aeruginosa PAO1 biofilm, 12 h, higher = more signal.
Test [4] in a line: basal CRE-LacZ reporter activity in PC12 – cell-based, unstimulated, primary screen (AID 1145). As to conditions: no forskolin, luminescence, 4.5 h, higher = more signal, called active from +8 up or from −8 down.
A short description of test [5]: forskolin-driven CRE-LacZ activity in PC12 – cell-based, CRE-LacZ reporter, forskolin-stimulated, primary screen (AID 1146).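 Note: PC12 cells with 6xCRE LacZ reporter stimulated by forskolin 10 µM; beta-galactosidase reporter signal reflecting CREB driven transcription.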 As to conditions: luminescence, 4.5 h, higher = more signal, called active from +8 up or from −8 down.
For test [6], the target named is Streptavidin (Streptomyces avidinii) (UniProt P22629). Briefly: compounds binding control protein streptavidin – biophysical, small-molecule microarray, 635/667 nm fluorescence, artefact control for SMM compound annotation, primary screen (AID 1147).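 Note: signal reflects streptavidin binding to arrayed compounds as a control protein.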 The note with it: higher = more signal.
Chain of Streptavidin (Streptomyces avidinii) (P22629 whole entry, looked up): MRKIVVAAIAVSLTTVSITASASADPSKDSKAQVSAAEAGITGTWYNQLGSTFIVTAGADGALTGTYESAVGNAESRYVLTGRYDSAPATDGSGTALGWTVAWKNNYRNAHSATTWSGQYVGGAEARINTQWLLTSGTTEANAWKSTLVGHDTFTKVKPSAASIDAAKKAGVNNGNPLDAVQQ
Test [7] can be described thus: probe aInhba binding on compound microarray – biochemical, small-molecule microarray, 635/667 nm fluorescence, primary screen (AID 1148).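 Note: score merges 667nm spot fluorescence with signal-to-noise for antibody binding to printed compounds.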 The note with it: higher = more signal.
Test [8] concerns the target Torsin-1A (Homo sapiens) (UniProt O14656). The test is described as follows: TOR1A wild-type binding on microarray – cell lysate, small-molecule microarray, lysate, 635/667 nm, primary screen (AID 1149). As to conditions: COS7 hTOR1A-WT lysate, 635 nm fluorescence, higher = more signal.
Test [9] shares this target. The test is described as follows: torsin A mutant lysate binding on microarrays – cell lysate, small-molecule microarray, COS7 lysate, 635/667 nm fluorescence, primary screen (AID 1150).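 Note: score pools 667 nm emission and signal to noise measuring lysate protein binding.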 The note with it: COS7 hTOR1A mutant lysate, 635 nm fluorescence, higher = more signal.
In test [10] the test system is Sonic hedgehog protein (Shh). The test is described as follows: Sonic hedgehog microarray binding compounds – biochemical, small-molecule microarray, 635/667 nm fluorescence, primary screen (AID 1151).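 Note: Shh protein binding to compounds spotted on small-molecule microarray slides; score combines spot fluorescence intensity with signal-to-noise across triplicate slides.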 The note with it: 635 nm fluorescence, higher = more signal.
A short description of test [11]: optical density shifts of acrAB sulA E. coli – strain DRC41, OD650, 48 h, E. coli filamentation inducer project, primary screen (AID 1152).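 Note: E. coli MC1000 strain DRC41 lacking acrAB efflux pump and sulA.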 As to conditions: higher = more signal, called active from +8 up or from −8 down.
Test [12] is described as follows: probe aLefty1 binding on compound microarray – biochemical, small-molecule microarray, 635/667 nm fluorescence, primary screen (AID 1153).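 Note: score merges spot fluorescence with signal-to-noise ratio from the scanned slide images.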 As to conditions: higher = more signal.
A short description of test [13]: plasmodial surface anion channel blockers, osmotic lysis – cell-based, P. falciparum Indochina, OD700, 1 h, primary screen (AID 1154). The note with it: P. falciparum Indochina infected RBC osmotic lysis, higher = more signal, called active from +8 up or from −8 down.
Test [14] in a line: plasmodial surface anion channel blockers, osmotic lysis – cell-based, P. falciparum Indochina, OD700, 2 h, primary screen (AID 1155).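 Note: lysis reports solute entry through the parasite surface anion channel PSAC.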 As to conditions: P. falciparum Indochina infected erythrocytes, higher = more signal, called active from +8 up or from −8 down.
Test [15] in a line: changes in parasitized red cell lysis, either direction – P. falciparum Indochina, OD700, 3 h, PSAC antagonist project, primary screen (AID 1156). As to conditions: P. falciparum-infected erythrocytes, osmotic lysis, higher = more signal, called active from +8 up or from −8 down.
The nature of test [16]: plasmodial surface anion channel blockers, osmotic lysis – cell-based, P. falciparum Indochina, OD700, 18 h, primary screen (AID 1157). The note with it: P. falciparum Indochina infected erythrocytes, osmotic lysis OD700, 18 h; higher = more signal, called active from +8 up or from −8 down.
Test [17] is described as follows: S6 kinase pathway phospho-S6 level changes – cell-based, A549, cytoblot, luminescence, serum-stimulated, primary screen (AID 1158).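 Note: serum-stimulated A549 lung adenocarcinoma cells; signal is phosphorylated S6 detected by cytoblot immunostaining with HRP secondary.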 As to conditions: 5 h, higher = more signal.
The target of test [18] is NADPH oxidase 2 (Homo sapiens) (UniProt P04839). The test is described as follows: compounds shifting NOX2 Amplex Red fluorescence – cell-based, HEK293-NOX2, PMA-stimulated, NOX inhibitor project, primary screen (AID 1159). Note: test concentration not given here. The note with it: 45 min, higher = more signal, called active from +8 up or from −8 down.
Chain of NADPH oxidase 2 (Homo sapiens) (P04839 whole entry, looked up): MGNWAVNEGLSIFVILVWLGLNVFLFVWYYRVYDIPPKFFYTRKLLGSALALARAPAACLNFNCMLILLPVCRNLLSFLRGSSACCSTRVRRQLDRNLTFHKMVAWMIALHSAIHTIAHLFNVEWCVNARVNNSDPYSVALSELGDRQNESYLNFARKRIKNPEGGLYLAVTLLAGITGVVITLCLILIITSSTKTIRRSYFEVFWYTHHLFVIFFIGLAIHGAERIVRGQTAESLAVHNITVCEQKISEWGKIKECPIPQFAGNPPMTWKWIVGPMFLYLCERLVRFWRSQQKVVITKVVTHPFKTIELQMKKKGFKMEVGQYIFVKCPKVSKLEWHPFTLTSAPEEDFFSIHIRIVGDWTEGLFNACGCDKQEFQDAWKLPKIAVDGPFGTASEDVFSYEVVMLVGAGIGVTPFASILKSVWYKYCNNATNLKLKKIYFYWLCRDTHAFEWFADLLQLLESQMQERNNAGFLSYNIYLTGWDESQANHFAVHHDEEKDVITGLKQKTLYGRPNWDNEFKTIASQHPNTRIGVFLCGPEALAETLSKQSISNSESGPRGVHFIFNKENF
The target in test [19] is NADPH oxidase 4 (Homo sapiens) (UniProt Q9NPH5). Briefly: compounds shifting NOX4 Amplex Red fluorescence – cell-based, HEK293-NOX4, tetracycline-induced, NOX inhibitor project, primary screen (AID 1160). The note with it: HEK293-NOX4, Amplex Red H2O2 fluorescence, 45 min; higher = more signal, called active from +8 up or from −8 down.
Chain of NADPH oxidase 4 (Homo sapiens) (Q9NPH5 whole entry, looked up): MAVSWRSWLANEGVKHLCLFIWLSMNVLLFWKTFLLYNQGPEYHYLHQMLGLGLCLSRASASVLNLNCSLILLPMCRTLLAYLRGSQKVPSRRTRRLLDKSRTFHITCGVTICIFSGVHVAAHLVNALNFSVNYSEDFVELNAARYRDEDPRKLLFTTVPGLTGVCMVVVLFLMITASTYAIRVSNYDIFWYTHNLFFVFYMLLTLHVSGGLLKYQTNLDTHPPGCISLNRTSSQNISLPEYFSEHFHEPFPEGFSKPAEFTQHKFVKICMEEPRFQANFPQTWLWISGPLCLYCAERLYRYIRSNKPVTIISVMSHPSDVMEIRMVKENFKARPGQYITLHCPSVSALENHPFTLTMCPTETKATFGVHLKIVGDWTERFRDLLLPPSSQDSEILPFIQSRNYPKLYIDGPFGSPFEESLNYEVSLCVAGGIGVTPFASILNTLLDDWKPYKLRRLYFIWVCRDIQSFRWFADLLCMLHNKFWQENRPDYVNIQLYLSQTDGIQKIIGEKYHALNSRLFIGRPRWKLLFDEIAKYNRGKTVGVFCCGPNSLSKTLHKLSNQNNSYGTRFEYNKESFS
Test [20] addresses NADPH oxidase 5 (Homo sapiens) (UniProt Q96PH1). The test is described as follows: compounds shifting NOX5 Amplex Red fluorescence – cell-based, HEK293-NOX5, NOX inhibitor project, primary screen (AID 1161). As to conditions: HEK293-NOX5, ionomycin, 45 min, higher = more signal.

Chain of NADPH oxidase 5 (Homo sapiens) (Q96PH1 whole entry, looked up): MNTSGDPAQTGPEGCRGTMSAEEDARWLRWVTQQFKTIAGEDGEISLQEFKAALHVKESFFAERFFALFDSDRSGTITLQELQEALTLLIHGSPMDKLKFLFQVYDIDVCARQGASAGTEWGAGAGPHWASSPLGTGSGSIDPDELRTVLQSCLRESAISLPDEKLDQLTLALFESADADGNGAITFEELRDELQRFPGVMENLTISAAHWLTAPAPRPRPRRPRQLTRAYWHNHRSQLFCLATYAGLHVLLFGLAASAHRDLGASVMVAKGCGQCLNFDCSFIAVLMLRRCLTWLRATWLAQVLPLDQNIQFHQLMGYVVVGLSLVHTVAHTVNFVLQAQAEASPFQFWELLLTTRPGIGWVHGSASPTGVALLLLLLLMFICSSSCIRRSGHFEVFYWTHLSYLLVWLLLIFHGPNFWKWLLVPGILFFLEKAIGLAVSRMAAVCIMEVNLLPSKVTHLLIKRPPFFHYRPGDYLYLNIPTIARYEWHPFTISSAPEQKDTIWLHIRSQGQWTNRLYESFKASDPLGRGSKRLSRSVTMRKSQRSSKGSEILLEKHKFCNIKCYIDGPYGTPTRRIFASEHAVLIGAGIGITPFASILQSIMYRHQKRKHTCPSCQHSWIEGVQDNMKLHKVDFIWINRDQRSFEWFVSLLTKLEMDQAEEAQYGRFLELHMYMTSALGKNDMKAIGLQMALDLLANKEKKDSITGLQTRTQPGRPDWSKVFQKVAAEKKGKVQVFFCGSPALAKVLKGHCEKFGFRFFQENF
Chain of Torsin-1A (Homo sapiens) (O14656 whole entry, looked up): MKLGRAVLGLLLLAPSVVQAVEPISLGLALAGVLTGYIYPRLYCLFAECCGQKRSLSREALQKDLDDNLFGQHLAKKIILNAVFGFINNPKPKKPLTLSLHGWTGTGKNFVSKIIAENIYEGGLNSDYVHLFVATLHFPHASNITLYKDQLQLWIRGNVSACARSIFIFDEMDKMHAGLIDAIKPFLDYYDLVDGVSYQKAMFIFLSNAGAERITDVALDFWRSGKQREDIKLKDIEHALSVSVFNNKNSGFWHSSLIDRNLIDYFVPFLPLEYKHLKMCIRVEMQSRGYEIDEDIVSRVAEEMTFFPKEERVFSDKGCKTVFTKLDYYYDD

On to `O=C1[C@H]2[C@H]3[C@H](O)[C@H](O)CC(=NOC[C@@H](O)COCc4ccco4)[C@@H]3CC[C@H]2C(=O)N1c1ccc(F)cc1F`, for which the composite z-score in test [1] is 0.0016; in [6] it was -0.195; in test [7] it was -0.231; in the test with Torsin-1A (Homo sapiens) [8] it was 1.13; with Torsin-1A (Homo sapiens) [9], 0.516; in [10], 0.749. Besides, the composite z-score in test [12] was -0.639. Besides, the z-score in [2] is -1.7 (inactive); in test [3] it was 1.85 (inactive); in test [4] it was -0.475 (inactive); in test [5], -0.0097 (inactive); in [11], -0.0233 (inactive); in test [13] it was 2.3 (inactive). Besides, the z-score is 0.537 (inactive) in test [14]; 1.67 (inactive) in test [15]; 0.405 (inactive) in [16]; -0.51 in test [17]; -1.37 (inactive) in test [18]; 0.523 (inactive) in test [19]. For the same compound, in test [20], the z-score was -0.579.

For the compound `O=C(CS)NCCCCCNC(=O)[C@H]1C[C@H]2C(=O)N3CCC[C@H]3C(=O)N2[C@H]1c1cccc(OCCO)c1`, the composite z-score was 0.76 in test [1]; 0.0654 in test [6]; -0.016 in test [7]; 0.581 with Torsin-1A (Homo sapiens) [8]; 0.751 in the test with Torsin-1A (Homo sapiens) [9]; 1.99 in [10]. Also, the composite z-score in test [12] worked out at 0.315. Moreover, the z-score in [2] was 0.0319 (inactive); in test [3], 0.162 (inactive); in test [4] it was -0.126 (inactive); in test [5], 0.899 (inactive); in test [11], -0.0612 (inactive); in [13], 3.12 (inactive). Besides, the z-score in test [14] was 0.55 (inactive); in [15] it was -2.35 (inactive); in test [16], 0.35 (inactive); in [17], 0.345; in [18], 1.45 (inactive); in [19], 0.557 (inactive). Further, the z-score in [20] came to 0.557.

Turning to `CO[C@@H]1COC(=O)[C@@H]2CCCN2C(=O)[C@@H](C)COC(=O)[C@H](COCc2ccccc2)NC(=O)CC=C[C@H]1C`, the composite z-score in [1] is -0.127; in [6] it was 0.107; in [7], -0.172; in the test with Torsin-1A (Homo sapiens) [8] it was 0.999; with Torsin-1A (Homo sapiens) [9], 0.121; in [10], 0.731. This compound displayed a composite z-score in test [12] of -0.111. The z-score in test [2] was -0.388 (inactive); in test [3], -0.623 (inactive); in [4], -0.799 (inactive); in test [5], 0.435 (inactive); in [11] it was -2.21 (inactive); in test [13], 0.553 (inactive). The z-score is 0.367 (inactive) in test [14]; 1.29 (inactive) in test [15]; 0.441 (inactive) in test [16]; -0.493 in test [17]; -0.363 (inactive) in [18]; -0.643 (inactive) in test [19]. The z-score in test [20] was -0.159.

`O=C1C[C@@H](O)[C@@H](O)[C@@H]2[C@@H]3C(=O)N(c4cccc(Oc5ccccc5)c4)C(=O)[C@@H]3CC[C@@H]12`: the composite z-score came out at 0.111 in [1]; 0.251 in test [6]; 0.0227 in test [7]; 0.446 in the test with Torsin-1A (Homo sapiens) [8]; 0.463 with Torsin-1A (Homo sapiens) [9]; 0.521 in test [10]. Moreover, the composite z-score in test [12] is -0.0652. Moreover, the z-score is -0.146 (inactive) in test [2]; 1.27 (inactive) in test [3]; 1.24 (inactive) in [4]; 0.061 (inactive) in [5]; -0.268 (inactive) in [11]; 0.956 (inactive) in test [13]. Also, the z-score in [14] was -0.329 (inactive); in test [15] it was 0.406 (inactive); in [16], 0.0818 (inactive); in test [17], -0.363; in [18], -0.837 (inactive); in test [19], -0.154 (inactive). The z-score in test [20] was determined as 0.558.

Turning to `CCOC(=O)CCN1C(=O)[C@H]2[C@H]3[C@H](O)[C@H](O)CC(=NNC(=O)OCc4ccc(OC)cc4)[C@@H]3CC[C@H]2C1=O`, the composite z-score was -0.109 in test [1]; 0.922 in test [6]; -0.195 in test [7]; -0.0239 with Torsin-1A (Homo sapiens) [8]; 0.0335 in the test with Torsin-1A (Homo sapiens) [9]; 0.741 in [10]. For the same compound, the composite z-score in [12] was determined as 0.0288. The z-score was -0.284 (inactive) in test [2]; 0.5 (inactive) in test [3]; 0.957 (inactive) in test [4]; -0.254 (inactive) in test [5]; 0.0393 (inactive) in test [11]; 6.59 (inactive) in test [13]. Besides, the z-score is 1.07 (inactive) in test [14]; -0.495 (inactive) in test [15]; 0.353 (inactive) in test [16]; -0.587 in test [17]; -3.2 (inactive) in test [18]; -0.169 (inactive) in test [19]. The z-score in [20] was -0.974.

Take `Cc1cc2c(nc1C)CCCN2CC(C)ON=C1[C@H]2CCn3c(=O)n(-c4ccccc4)c(=O)n3[C@H]2[C@H](O)[C@@H]2O[C@H]12` (stereo not given in full): the composite z-score in test [1] was 0.337; in [6], 0.196; in [7], 0.0301; in the test with Torsin-1A (Homo sapiens) [8], -0.0339; with Torsin-1A (Homo sapiens) [9] it was 0.246; in test [10], 1.03. Further, in test [12], the composite z-score is 0.0037. For the same compound, the z-score in [2] is 0.357 (inactive); in [3], -0.258 (inactive); in test [4], 0.415 (inactive); in [5], 0.533 (inactive); in test [11] it was -1.46 (inactive); in test [13], 1.21 (inactive). Besides, the z-score in test [14] was 0.283 (inactive); in test [15], 1.27 (inactive); in test [16], 0.513 (inactive); in test [17], -0.415; in test [18] it was -0.435 (inactive); in [19], -0.00359 (inactive). Also, the z-score in [20] is -0.832.

Take `CC(CCN1CCc2nc(-c3ccccc3)c(-c3ccccc3)cc2C1)=NO[C@@H](C)c1cn([C@H](CO)Cc2ccccc2)nn1`: the composite z-score in [1] was -0.107; in test [6] it was 0.52; in test [7], 0.0131; with Torsin-1A (Homo sapiens) [8], 1.62; with Torsin-1A (Homo sapiens) [9] it was 0.482; in test [10], 1.25. Also, the composite z-score in [12] is -0.103. Besides, the z-score is -0.802 (inactive) in test [2]; -0.414 (inactive) in [3]; 0.573 (inactive) in [4]; -0.795 (inactive) in test [5]; -1.44 (inactive) in test [11]; -0.278 (inactive) in [13]. Besides, the z-score is -1.89 (inactive) in test [14]; 0.0934 (inactive) in [15]; -2.16 (inactive) in test [16]; 1.52 in test [17]; -7.26 (inactive) in [18]; -1.51 (inactive) in test [19]. Also, the z-score in test [20] was -4.19.

As for `CCCNC(=O)OC[C@H]1O[C@H](CCON=C[C@@H](OC)[C@H](C)C=CCC(=O)OC)C=C[C@@H]1Oc1ccc(OC)cc1`, the composite z-score is -0.0615 in [1]; -0.351 in [6]; -0.206 in [7]; 0.525 with Torsin-1A (Homo sapiens) [8]; 0.422 with Torsin-1A (Homo sapiens) [9]; 1.05 in test [10]. In addition, the composite z-score in test [12] came to 0.0889. For the same compound, the z-score was -0.444 (inactive) in test [2]; 1.18 (inactive) in test [3]; 3.46 (inactive) in [4]; 0.963 (inactive) in [5]; -0.042 (inactive) in [11]; 4.4 (inactive) in [13]. Moreover, the z-score in test [14] was 0.143 (inactive); in test [15], -0.0652 (inactive); in test [16], 0.368 (inactive); in test [17], 0.0604; in test [18] it was -1.56 (inactive); in test [19], 0.00725 (inactive). Moreover, in test [20], the z-score is -2.76.
